Compound activity deposited in PubChem by National Center for Advancing Translational Sciences (NCATS).
Tb PFK inh-1: T. brucei PFK enzyme inhibition; Potency, µM (doses to about 57.5 µM), for inactives: top-dose activity, negative = inhibition, usual class: inhibitors; T. brucei PFK, ADP-Glo luminescence; 330,000 compounds, 0.17% hits; AID 485367; O15648;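 note: potency is the fitted concentration of half-maximal effect; 0% = uninhibited 1x PFK enzyme wells and -100% = no-enzyme wells; nearly all actives have a fitted effect of over 60% in size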
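Luminescent ADP detection (ADP-Glo, two-step: ATP depletion then ADP-to-ATP conversion for luciferase) reported PFK activity after 45 min room-temperature reaction of 1.25 nM enzyme with 0.5 mM F6P and 0.1 mM ATP at pH 8.0.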
PGK inhibitor: inhibitors of T. brucei phosphoglycerate kinase | PGK/GAPDH coupled, Kinase-Glo luminescence, 60 min | 380,000 compounds, 0.043% hits | P07378 | AID 602233 | Potency, µM (titrated, usually from 57.5 µM), for inactives: at the highest dose activity change, negative = inhibition, actives largely listed as inhibitors; note: potency is the fitted concentration of half-maximal effect; % is set by controls: 0 for no effect and ±100 for the full control effect; nearly all actives have a fitted effect of over 60% in size
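Recombinant glycosomal PGK reaction used 1,3-bisphosphoglycerate generated in-well by GAPDH (100nM final) in 100mM TEA pH 7.6, 5mM MgCl2, 0.01% Tween-20. After 60 minutes at room temperature, ATP was read by Kinase-Glo Plus luminescence end-point.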
Pin1 inh: inhibitors of human Pin1. Q13526. Pin1 FP peptide displacement, HiFluor488, 10 min. Potency, µM (doses to about 115 µM), inactives show top-dose activity, negative = inhibition, actives largely listed as inhibitors. 390,000 compounds, 0.009% hits; active = well fitted inhibition curve with a large enough effect in the polarisation, with a control signal flat, not every such curve was filed as active; inconclusive = small, poorly fitted or top-dose-only effect, or effect the other way, or a change in a side signal; inactive = no such curve, though single readings can be large or run the other way; the % refers to the polarisation; note: potency is the fitted concentration of half-maximal effect; % is set by controls: 0 for no effect and ±100 for the full control effect
PI4K2A block: blocks human PI4K2A kinase activity; AID 1346378; purified PI4K2A, ADP-Glo luminescence, 1 h; hits give low values; Q9BTU6; activity change, negative = inhibition, % at 76.9 µM; 420,000 compounds, 0.13% hits; in the data active = activity change below about -50%; inconclusive = mostly about -30% to -49%;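 note: -100% = wells without enzyme as full effect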
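PI4K2A activity was measured by ADP-Glo luminescence: enzyme (4 ug/mL stock) and phosphatidylinositol (1.2 mM stock) in Tris pH 7.5/MgCl2/EGTA/Triton X-100 buffer were reacted with ATP (300 microM stock) for one hour at ambient temperature.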
USP2a block: inhibitors of human ubiquitin-specific protease USP2a; O75604; USP2 core, Ub-CHOP2 coupled fluorogenic reporter, 485/531; Potency, µM (top dose mostly 38.3 µM), for the others: top-dose activity change, negative = inhibition, hits mostly inhibitors; 330,000 compounds, 0.01% hits;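 note: potency is the fitted concentration of half-maximal effect; plate controls were DMSO wells for no effect and full inhibition by NEM control for full effect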
Target sequence (O75604 whole entry, looked up): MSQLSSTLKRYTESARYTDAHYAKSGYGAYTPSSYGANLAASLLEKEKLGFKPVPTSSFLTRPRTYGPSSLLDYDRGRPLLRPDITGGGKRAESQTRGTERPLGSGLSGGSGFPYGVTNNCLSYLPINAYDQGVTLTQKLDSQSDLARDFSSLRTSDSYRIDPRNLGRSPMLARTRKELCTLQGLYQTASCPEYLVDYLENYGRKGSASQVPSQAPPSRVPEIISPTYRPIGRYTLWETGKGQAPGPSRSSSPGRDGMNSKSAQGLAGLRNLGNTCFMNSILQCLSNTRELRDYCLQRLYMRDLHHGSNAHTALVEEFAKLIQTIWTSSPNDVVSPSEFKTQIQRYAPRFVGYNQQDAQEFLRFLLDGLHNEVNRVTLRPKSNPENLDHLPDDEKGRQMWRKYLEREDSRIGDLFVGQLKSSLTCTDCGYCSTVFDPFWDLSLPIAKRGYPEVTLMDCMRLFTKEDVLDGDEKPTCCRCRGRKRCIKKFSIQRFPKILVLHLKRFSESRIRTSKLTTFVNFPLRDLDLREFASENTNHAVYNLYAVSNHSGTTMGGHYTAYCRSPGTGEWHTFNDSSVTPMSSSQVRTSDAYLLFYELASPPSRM
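USP2 core (10nM final) preincubated 30min RT with compound in 20mM Tris-HCl pH 8.0, 2mM CaCl2, 2mM beta-mercaptoethanol, 0.05% CHAPS; 25nM Ub-CHOP2 plus 25nM reporter substrate added, fluorescence (Ex485/Em531) read after 60min.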
Tb PFK KinaseGlo: inhibits T. brucei PFK measured by ATP depletion | AID 504636 | Tb PFK enzyme, ATP depletion, Kinase-Glo Plus luminescence | shares compounds with Tb PFK inh-1 | Potency, µM (highest dose often 57.5 µM), for inactives: at the highest dose inhibition | 1,100 compounds, 47% hits; calls by dose curve; note: potency is the fitted concentration of half-maximal effect; nearly all actives have a fitted effect of over 60% in size
Tb PFK inh-2: T. brucei PFK enzyme inhibition, hit validation; shares compounds with Tb PFK inh-1; purified T. brucei PFK, ADP-Glo luminescence, 45 min; AID 504637; 1,100 compounds, 41% hits; Potency, µM (highest dose often 57.5 µM), without a hit: top-dose activity change, negative = inhibition, hits mostly inhibitors;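 note: potency is the fitted concentration of half-maximal effect; plate controls were full PFK enzyme control for no effect and no enzyme control for full effect; nearly all actives have a fitted effect of over 60% in size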
* marks the source's active call; other numbers are inactive results; i = inactive; ? = inconclusive; . = no result shown. Rows were chosen to be rich in hits. Some 0.28% of all compounds tested hit in one or more screens of this group. Unless noted, calls come from the whole dose curve; as a rule, active = well fitted curve in the direction sought with a large enough effect; inconclusive = small, poorly fitted or top-dose-only effect, or another doubt; inactive = no such curve, though single readings can be large; an effect the other way counts as inactive or inconclusive.

SMILES	Tb PFK inh-1	PGK inhibitor	Pin1 inh	PI4K2A block	USP2a block	Tb PFK KinaseGlo	Tb PFK inh-2
Cc1ccc(C(=O)Nc2nnc(CC(=O)N/N=C/c3ccc(O)c(O)c3)s2)cc1	?	?	?	-15.7	?	-11.2%	4.0%
COc1ccc(N=C2S/C(=C\c3ccc(OCC(=O)O)cc3)C(=O)N2CCc2c[nH]c3ccccc23)cc1	1.07µM*	-15.5%	.	-0.9	-12.7%	?	?
O=C(CSc1ccncc1)Nc1ccc(S(=O)(=O)Nc2nccs2)cc1	19µM*	-11.6%	20.3%	6.2	1.5%	13.5µM*	26.9µM*
O=S(=O)(c1ccc2c(c1)OCCO2)N1CCN(S(=O)(=O)c2ccc3nc(Cl)c(Cl)nc3c2)CC1	.	.	0.5%	.	.	.	.
O=Cc1cccc(OC(=O)/C=C/c2ccco2)c1	23.9µM*	?	.	-11.6	-24.9%	6.75µM*	12µM*
Cc1ccc(NC(=O)Cn2sc3nc(C)cc(C)c3c2=O)c(Cl)c1	10.7µM*	0.9%	2.6%	-1.5	1.1%	?	6.01µM*
COc1ccc(C(=O)Nc2nnc(CC(=O)N/N=C/c3ccc(O)cc3O)s2)cc1	?	.	.	.	-29.2%	-27.2%	?
CCOC(=O)c1c(NC(=O)COC(=O)c2ccc(NC(=O)CC#N)cc2)sc(C(=O)NC)c1C	0.849µM*	-8.0%	132.2%	-17.9	3.5%	6.01µM*	6.75µM*
O=C1CCc2cc(S(=O)(=O)Nc3ccccc3-c3ccccc3)ccc2N1	.	.	2.7%	.	.	.	.
CC(=O)Nc1ccc(S(=O)(=O)NC(CSc2ccc(C(=O)O)cc2[N+](=O)[O-])C(=O)O)cc1 (stereo unspecified)	?	-6.2%	?	3.5	3.5%	-26.3%	?
CC#C[C@]1(O)CC[C@H]2[C@@H]3C[C@H](C)C4=CC(=O)CC[C@]4(C)[C@H]3CC[C@@]21C	.	.	.	-5.5	.	.	.
NC(=O)C1CCN(c2nccc(-c3ccc4c(c3)OCCO4)n2)CC1	.	.	-2.2%	.	.	.	.
NNC(=O)c1cc2cc3ccccc3nc2s1	0.4%	-1.2%	13.2%	-0.3	7.0%	.	.
COc1ccc(OCC(=O)Nc2nccs2)cc1	-14.4%	-19.0%	-3.5%	?	0.2%	.	.
Cc1ccc2c(c1)sc(C)[n+]2CCCS(=O)(=O)[O-]	?	-0.9%	-16.6%	-13.3	0.2%	-15.6%	1.1%
Cc1cc[n+](-c2[nH]c(=O)sc2/C=N/N=C(\[O-])c2ccncc2)cc1	19µM*	-6.0%	?	-9.8	3.4%	?	-20.7%
COc1ccc(OC)c(NC(=O)COC(=O)c2cc3c(s2)CCC3)c1	?	?	?	-19.6	-6.0%	?	?
CC(=O)N(C1=C(Cl)C(=O)c2ccccc2C1=O)C1CCCCC1	0.675µM*	-1.2%	0.3%	-5.6	0.2%	0.379µM*	0.379µM*
Cc1cc(C)c2c(=O)n(CC(=O)Nc3cccc(F)c3)sc2n1	7.57µM*	-0.8%	-0.7%	-0.2	-0.3%	?	4.78µM*
Cn1c(SCC(=O)O)nnc1-c1ccc(NC(=O)c2ccc(Cl)c(Cl)c2)cc1	?	-8.3%	-5.5%	3.3	3.6%	23.9µM*	?
CC(=O)c1cc2ccccc2s1	.	.	.	-0.5	.	.	.
NC(=O)N1CCN(c2nc(-c3ccc(Br)cc3)cs2)CC1	.	.	-3.1%	.	.	.	.
COc1ccc2c(c1)Oc1ncn(CCN3CCOCC3)c(=N)c1C2c1ccc(OC)c(OC)c1 (stereo unspecified)	.	.	-5.0%	.	.	.	.
CS(=O)(=O)NNC(=O)c1cc2cc3ccccc3nc2s1	?	i	-6.0%	6.4	1.6%	-22.5%	20.9%
Clc1ccc(C(Cn2ccnc2)OCc2ccc(Sc3ccccc3)cc2)c(Cl)c1 (stereo unspecified)	.	.	.	-0.7	.	.	.
COc1cccc(CNc2ccc(F)c(Cl)c2)c1	23.9µM*	.	-8.7%	-12.2	3.6%	10.7µM*	16.9µM*
O=C(N/N=C/c1ccncc1)c1ccccn1	23.6%	-11.8%	-7.8%	0.5	3.2%	.	.
COCCn1cnnc1SCC(=O)Nc1cc(OC)c([N+](=O)[O-])cc1C	1.8%	-3.7%	1.5%	-3.6	-1.8%	.	.
c1c[nH]c(C2CCN(c3ncc(-c4ccc5c(c4)OCCCO5)s3)CC2)n1	.	.	4.3%	.	.	.	.
O=C(COc1ccccc1F)Nc1ccc(S(=O)(=O)Nc2nccs2)cc1	4.78µM*	-0.6%	2.5%	1.3	1.0%	2.13µM*	6.01µM*
